Compound activity (PubChem BioAssay)
CtBP-E1A blk: inhibitors of CtBP/E1A interaction | actives 0.49% (n = 340,000) | AlphaScreen GST-E1A/His-CtBP binding, 1536-well; stronger effect = lower value | activity change, % (no concentration beside the values) | AID 651724
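AlphaScreen with 125 nM GST-E1A and 125 nM His-CtBP (5X stocks) in Tris pH 8.0, 300 mM NaCl, BSA, Tween 20, TCEP. Compounds preincubated 2 h at 37 deg C, then glutathione donor/nickel acceptor beads added for 1 h at 37 deg C in dark.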
Six1-Eya2 blk: Six1/Eya2 interaction inhibition. Q15475+O00167. AlphaScreen GST-Six1/His-Eya2 binding, biochemical; stronger effect = lower value. activity change, % (test concentration not listed). actives 0.56% (n = 360,000). AID 651725
Target sequence (O00167 whole entry, looked up): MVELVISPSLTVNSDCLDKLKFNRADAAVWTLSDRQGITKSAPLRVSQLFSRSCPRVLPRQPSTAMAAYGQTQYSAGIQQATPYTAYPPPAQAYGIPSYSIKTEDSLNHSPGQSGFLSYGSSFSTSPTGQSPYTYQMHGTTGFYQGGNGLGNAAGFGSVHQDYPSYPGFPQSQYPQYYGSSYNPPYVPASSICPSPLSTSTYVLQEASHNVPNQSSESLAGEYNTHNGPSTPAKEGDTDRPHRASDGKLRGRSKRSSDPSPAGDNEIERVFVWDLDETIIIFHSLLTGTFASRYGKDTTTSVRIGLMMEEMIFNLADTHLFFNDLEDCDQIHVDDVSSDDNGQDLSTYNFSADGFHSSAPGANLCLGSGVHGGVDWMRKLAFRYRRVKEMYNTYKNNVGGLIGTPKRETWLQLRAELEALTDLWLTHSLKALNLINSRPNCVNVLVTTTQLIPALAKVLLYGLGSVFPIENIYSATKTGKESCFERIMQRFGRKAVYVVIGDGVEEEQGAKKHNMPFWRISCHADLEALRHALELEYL
Target sequence (Q15475 whole entry, looked up): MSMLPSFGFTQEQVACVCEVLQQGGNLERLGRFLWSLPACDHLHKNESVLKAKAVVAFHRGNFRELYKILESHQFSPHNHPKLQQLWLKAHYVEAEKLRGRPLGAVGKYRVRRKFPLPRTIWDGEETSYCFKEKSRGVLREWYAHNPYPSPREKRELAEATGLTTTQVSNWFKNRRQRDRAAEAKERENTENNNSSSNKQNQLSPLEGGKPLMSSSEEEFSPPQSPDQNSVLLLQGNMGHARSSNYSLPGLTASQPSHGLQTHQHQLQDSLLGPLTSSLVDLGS
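AlphaScreen luminescence read after one hour at 37 °C in darkness. Pin-transferred compounds met GST-Six1 and His-Eya2 protein (5X stock 250 nM/500 nM) plus glutathione donor and Ni-chelate acceptor beads (5X, 50 ug/mL).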
KCNH2 3.1 inh: inhibitors of human KCNH2 3.1 potassium channel isoform; actives 0.95% (n = 340,000); U2OS KCNH2 3.1, thallium flux FluxOr; stronger effect = lower value; AID 720553; activity change, % (tested at about 1.8 µM);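 active = maximum activity change below -70%; inconclusive = maximum activity change from -70% to -50%; inactive = maximum activity change above -50%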;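 note: thallium influx rate constant from kinetic fluorescence after stimulation buffer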
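Virally transduced U2OS (3.1 isoform, 4 h infection in dark at RT) → overnight 37 C → FluxOr + Red40 in HBSS/HEPES, 45 min → stimulation buffer, 2 min kinetic read → rate constant vs DMSO controls.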
JMJD2E inh: JMJD2E (human) inhibition | B2RXH2 | JMJD2E catalytic domain, FDH-coupled NADH fluorescence (FDH is formaldehyde dehydrogenase) | Potency, µM (titrated, usually from 57.1 µM), most hits filed as inhibitors | actives 1.6% (n = 230,000); active = well fitted inhibition curve with a large enough effect, not every such curve was filed as active; inconclusive = small, poorly fitted or top-dose-only effect, or another doubt; inactive = no such curve, though single readings can be large or run the other way; note: nearly all actives have a fitted effect of over 50% in size
hERG WT inh: KCNH2 (human, wildtype) channel inhibition; activity change, % at 1.84 µM; AID 720551; U2OS, BacMam KCNH2, thallium flux FluxOr; stronger effect = lower value; actives 0.37% (n = 340,000);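 active = maximum activity change below -70%; inconclusive = maximum activity change between -70% and -50%; inactive = maximum activity change above -50%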
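U2OS cells transduced with wild-type KCNH2 virus are loaded with FluxOr dye for 45 min, and thallium flux is measured in kinetic reads before and after stimulation buffer. Rate constants are normalized to DMSO controls.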
A number is an active result; n = inactive; u = inconclusive; x = no result shown; ! = a repeat was not active. In the library only some 2% were active in any assay of this set; here they are far more common. Cut-off read from the data, not from the text of the source, unless noted: active = activity change below about -65%; inconclusive = mostly about -30% to -63%; inactive = weaker than that.

SMILES	CtBP-E1A blk	Six1-Eya2 blk	KCNH2 3.1 inh	JMJD2E inh	hERG WT inh
O=C(O)COc1ccccc1/C=C1\SC(=S)N(NC(=O)c2ccccc2O)C1=O	-81	-73	n	x	n
CC(=O)c1sc(N/N=C\c2ccccc2O)nc1C	u	u	n	28µM	n
O=C(CSc1n[nH]c(-c2ccccc2)n1)Nc1ncccn1	n	n	n	n	n
OC(COc1ccc(Cl)cc1)CN1C2=NCCCN2c2ccccc21 (stereo not given)	n	n	-97.2	n	-146.1
Clc1ccc(Nc2nc3cccnc3s2)cc1	n	n	n	n	n
Cc1ccc(N=C(NO)c2cnccc2C(F)(F)F)c(C)c1	n	n	n	x	n
Cc1ccc(NC(=O)CN(C)C(=O)c2ccc(Cl)nc2)cc1	n	n	n	x	n
COc1ccc(CNC(=O)CSc2cccc3cccnc23)cc1	n	n	n	u	n
CCOc1ccc(C(=O)Nc2ccc(NC(=O)c3cccs3)cc2)cc1[N+](=O)[O-]	n	n	-98.6	n	-80.8
O=C(CSc1nnc2ccc(-c3ccco3)nn12)Nc1ccccc1F	n	n	n	x	n
CCCCCCN1C=CC=C/C1=C/C=C(C#N)C#N	u	u	n	n	-123.0
Cc1cc(N/N=C/c2ccc(O)cc2)nc(NS(=O)(=O)c2ccccc2)n1	u	-73.0	n	u	n
COc1ccc(N(CC(=O)N2CCN(c3cccc(C)c3)C(C)C2)S(=O)(=O)c2c(C)n[nH]c2C)cc1 (stereo not given)	n	n	n	n	n
COc1ccccc1CC(=O)NCc1csc(-c2cccs2)n1	n	n	n	u	n
CCOc1ccc(Br)cc1S(=O)(=O)Nc1cccc(S(=O)(=O)N2CCOCC2)c1	n	n	n	x	-223
O=C(N/N=C/c1cccc2nccnc12)c1ccccc1O	-75.6	-89.4	n	u	n
O=C(Nc1ccc(Oc2ccccc2)cc1)C1CCN(c2c3c(nc4ncnn24)CCC3)CC1	n	n	-98	n	n
O=S(=O)(c1ccc(NC(=S)N/N=C/c2c3ccccc3cc3ccccc23)cc1)N1CCOCC1	x	n	n	n	n
Cc1cccc(OCC(=O)N/N=C/c2cc([N+](=O)[O-])ccc2N2CCOCC2)c1	n	n	x	n	n
CCOC(=O)/C=c1\s/c(=C\c2ccc3cc(OC)ccc3c2)c(=O)n1CC(=O)NCc1ccc2c(c1)OCO2	n	n	n	n	n
COc1cccc(/C=N/NC(=O)c2cc3c(OC)ccc(OC)c3[nH]2)c1O	x	-68.0	n	x	n
Cc1cc([N+](=O)[O-])nn1CC(=O)N/N=C/c1ccc(O)cc1O	u	-85	n	13µM	n
Cc1ccc(Nc2c(-c3ccccn3)nc3ccc(C)cn23)cc1	x	-93.0	n	n	n
O=C(CSc1ncccn1)Nc1cccc2ccccc12	n	n	n	x	n
Nc1nnc(CC(=O)N/N=C/c2cc([N+](=O)[O-])cc(Br)c2O)s1	u	u	n	11.2µM	n
SMILES	CtBP-E1A blk	Six1-Eya2 blk	KCNH2 3.1 inh	JMJD2E inh	hERG WT inh
Cc1nc2ccccc2oc1=O	x	x	x	n	x
O=C(N/N=C/c1cccc2cccnc12)c1ccccc1O	x	-92.0	n	u	n
COc1ccccc1C(=O)N/C(=C/c1ccc(Br)cc1)C(=O)NCCCn1ccnc1	n	n	-99	x	-125
O=C(Nc1ccn(Cc2ccccc2)n1)c1ccc2c(c1)OCO2	n	n	-81.0	n	n
CCn1cc(CN2CCC(C(=O)Nc3cccc(-c4cccc(F)c4)c3)CC2)cn1	n	n	n	x	n
Cc1ccc(S(=O)(=O)Oc2ccc(/C=C3\C(=N)N4N=C(S(C)(=O)=O)SC4=NC3=O)cc2)cc1	x	n	-115.3	x	n
CC(=O)N/C(=C\c1cccc([N+](=O)[O-])c1)C(=O)NC1CCCCC1	n	n	u	n	n
Fc1ccc(C2Nc3cccc4cccc(c34)N2)cc1	n	n	n	x	n
CCCCn1c(NCc2ccc3c(c2)OCO3)nc2ccccc21	n	n	n	n	n
Cc1cc(N/N=C/c2ccc(F)cc2)nc(NCc2ccccc2)n1	n	n	-100.3	n	n
O=C(CSc1ncn[nH]1)NCCc1ccc(Cl)cc1	n	n	n	x	n
O=C(N/N=C\c1ccccn1)c1ccccc1O	u	u	n	u	n
COc1ccc(C2=Nn3c(nnc3-c3ccccc3OC)SC2)cc1OC	u	n	n	n	n
COc1ccccc1CN(CC(=O)NCc1ccc(F)cc1)C(=O)c1csnn1	n	n	-82	x	n
O=C1/C(=C/c2ccco2)SC(=S)N1CC1CCCO1 (stereo not given)	n	u	n	11.2µM	n
COc1ccc(C(=O)N/N=C/c2ccc(OC)c(OS(=O)(=O)c3ccccc3)c2)cc1	n	n	-195.3	n	-150.6
CC(C)C[C@H]1CNC(=S)N1CC1CCN(CCCCc2ccccc2)CC1	n	n	-71	x	n
COc1ccc(Nc2nc(NCc3ccco3)nc(N/N=C/c3ccc(O)cc3)n2)cc1	n	n	-89.9	n	n
Clc1ccc(CN2C3=NCCCN3c3ccccc32)cc1	n	n	u	n	n
COC/C=C/C1=CC2=CC(=O)C(C)(OC(=O)c3cnc4ccccc4n3)C(=O)C2=CN1CCCCO (stereo not given)	n	n	n	8.9µM!	n
Cc1ccc(C(=O)Nc2ccccn2)cc1S(=O)(=O)N1CCOCC1	n	n	n	x	n
Cc1ccnc2c1ccc1cccnc12	-92	-81	n	x	n
Cc1nc(N2CCN(c3ccccn3)CC2)c2c(C)c(C(=O)Nc3c(F)cc(F)cc3Br)sc2n1	u	u	-95	x	n
COc1cc(C(=O)NCC(=O)OCC(=O)c2cccc3ccccc23)cc(OC)c1OC	n	n	n	x	n
COc1ccc(C(C)=O)cc1CSc1nnc(Nc2ccc(C)cc2C)s1	n	n	n	n	n
SMILES	CtBP-E1A blk	Six1-Eya2 blk	KCNH2 3.1 inh	JMJD2E inh	hERG WT inh
COc1ccc(C(=O)Nc2ccc(C(=O)Nc3nccs3)cc2)cc1[N+](=O)[O-]	n	n	u	n	-92.7
Oc1ccc(F)cc1-c1cc(-c2ccc3c(c2)OCCO3)n[nH]1	n	n	n	n	n
COC(=O)C[C@H](NC(=O)Cn1cnc(C(=O)Nc2ccc(C)c(C)c2)n1)C(=O)OC	n	n	n	x	n
CN(Cc1ccccc1)C(=O)c1ncn(Cc2ccccc2)c1C(=O)N(C)Cc1ccccc1	n	n	-72	x	n
CCN1/C(=C/c2ccc3cc(C)cc(C)c3[n+]2CC)Sc2cc(C)ccc21	n	n	n	u	n
Cc1cccc(N2CCN(CC(O)COCc3cccs3)CC2)c1C (stereo not given)	n	n	-98	n	-80
CN(C)c1ccc(C(c2ccc(N(C)C)cc2)C(O)c2ccccc2)cc1 (stereo not given)	n	-65	x	x	n
Cc1[nH]c(C)c(S(=O)(=O)NCCc2ccccc2)c1C(=O)N1CCCC1	n	n	n	x	n
COc1ccc2c(c1)[C@]1(C[C@H](O)CO1)C(=O)N2C	n	n	x	x	x
Clc1ccc(CN2C3=NCCCN3c3ccccc32)cc1Cl	n	n	-104.3	n	-84.7
Cc1cc(C)nc(/N=C(\N)Nc2ccc(OCCC(C)C)cc2)n1	n	n	-82	x	n
